Results published in PubChem BioAssay (NCI).
The panel holds about 79,000 compounds, 15% with a hit somewhere; the sample as a whole holds those more often. Calls of active or inactive are those of the source. Cut-off read from the data, not from the text of the source: active = growth inhibition above about 70%; inactive = the rest.

What was measured:
[1] = NCI Yeast Anticancer Drug Screen. Data for the rad52 strain (AID 147);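 note: 0% = growth of vehicle-treated control cultures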; conditions: S. cerevisiae rad52 mutant growth inhibition, hits give high values
Method in brief: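 Yeast strain carrying a DNA damage repair alteration was exposed to test compounds. Growth inhibition was measured relative to vehicle-treated controls.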

[2] = NCI Yeast Anticancer Drug Screen. Data for the wt1 strain (AID 149);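 note: 0% = growth of vehicle-treated wt1 cultures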; conditions: S. cerevisiae wt1 strain (SPY 50644) growth inhibition, hits give high values
Method in brief: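 Vehicle-normalised growth inhibition; strain wt1; compound exposure.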

[3] = NCI Yeast Anticancer Drug Screen. Data for the rad50EPP+ strain (AID 151);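 note: 0% = growth of vehicle-treated control cultures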; conditions: S. cerevisiae rad50 mutant strain, hits give high values
Method in brief: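 Yeast strain carrying rad50 alteration (rad50EPP+) exposed to compounds; growth inhibition measured relative to vehicle-treated controls.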

[4] = NCI Yeast Anticancer Drug Screen. Data for the mgt1 strain (AID 153); conditions: S. cerevisiae mgt1 mutant growth inhibition, hits give high values
Method in brief: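 Yeast mgt1 strain (DNA repair/cell-cycle alteration panel) exposed to compounds; growth inhibition measured relative to vehicle-treated controls.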

[5] = NCI Yeast Anticancer Drug Screen. Data for the rad50 strain (AID 155);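 note: 0% = growth of vehicle-only cultures of the same strain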; conditions: S. cerevisiae rad50 strain growth inhibition, hits give high values
Method in brief: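 A DNA repair-deficient yeast mutant serves as the test organism; compound-induced growth inhibition is calculated against vehicle-treated cells.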

[6] = NCI Yeast Anticancer Drug Screen. Data for the mec2-1 strain (AID 157); conditions: S. cerevisiae mec2-1 strain, hits give high values
Method in brief: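 mec2-1 yeast strain, carrying an alteration in DNA damage repair or cell cycle control, was exposed to compounds; growth inhibition was measured relative to vehicle-treated controls.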

[7] = NCI Yeast Anticancer Drug Screen. Data for the rad14 strain (AID 159);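 note: 0% = growth of vehicle-treated control cultures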; conditions: S. cerevisiae rad14 strain growth inhibition, hits give high values
Method in brief: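 Vehicle-treated cultures served as the baseline for growth inhibition of a DNA repair-mutant yeast strain exposed to each compound.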

[8] = NCI Yeast Anticancer Drug Screen. Data for the sgs1 mgt1 strain (AID 161);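 note: 0% = growth of cultures given vehicle only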; conditions: S. cerevisiae sgs1 mgt1 strain, hits give high values
Method in brief: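 Yeast cells carrying a defined DNA-repair defect were exposed to test compounds. Growth inhibition was measured relative to vehicle-treated controls.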

[9] = NCI Yeast Anticancer Drug Screen. Data for the CLN2oe strain (AID 163);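 note: 0% = growth of vehicle-only control cultures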; conditions: S. cerevisiae CLN2oe strain, hits give high values
Method in brief: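 Yeast cells carrying a defined cell-cycle control alteration were exposed to test compounds. Growth inhibition was scored against vehicle-treated control cultures.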

[10] = NCI Yeast Anticancer Drug Screen. Data for the cln2 rad14 strain (AID 165);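 note: 0% = growth equal to vehicle treated cultures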; conditions: S. cerevisiae cln2 rad14 strain, hits give high values
Method in brief: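 Yeast carrying cln2 and rad14 alterations (cell cycle control and DNA damage repair) were exposed to compounds. Growth inhibition was measured against vehicle-treated controls.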

[11] = NCI Yeast Anticancer Drug Screen. Data for the bub3 strain (AID 167); conditions: S. cerevisiae bub3 mutant strain, hits give high values
Method in brief: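 Inhibition values come from growth of compound-treated mutant yeast normalised to vehicle-treated controls.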

[12] = NCI Yeast Anticancer Drug Screen. Data for the wt2 strain (AID 169);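 note: 0% = growth of vehicle-treated yeast cultures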; conditions: S. cerevisiae wt2 strain growth inhibition, hits give high values
Method in brief: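 Yeast cells were exposed to test compounds, and growth inhibition was measured relative to vehicle-treated controls.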

[13] = NCI Yeast Anticancer Drug Screen. Data for the mlh1 strain (AID 171);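 note: 0% = growth of vehicle-treated control cultures of the same strain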; conditions: S. cerevisiae mlh1 strain growth inhibition, hits give high values
Method in brief: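 Yeast carrying a defined genetic alteration in DNA damage repair or cell cycle control were exposed to test compounds. Growth inhibition was measured relative to vehicle-treated controls.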

[14] = NCI Yeast Anticancer Drug Screen. Data for the sgs1 strain (AID 173);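 note: 0% = growth of vehicle-only control cultures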; conditions: S. cerevisiae sgs1 mutant, hits give high values
Method in brief: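 Yeast mutant strains carrying defined defects in DNA damage repair or cell cycle control were exposed to test compounds. Growth inhibition was scored against vehicle-treated controls.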

[15] = NCI Yeast Anticancer Drug Screen. Data for the mlh1 rad18 strain (AID 175); conditions: S. cerevisiae mlh1 rad18 strain growth inhibition, hits give high values
Method in brief: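 Growth inhibition of the yeast strain was measured after compound exposure and expressed relative to vehicle-treated controls. The strain carries defined defects in DNA damage repair.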

[16] = NCI Yeast Anticancer Drug Screen. Data for the rad18 strain (AID 177); conditions: S. cerevisiae rad18 mutant growth inhibition, hits give high values
Method in brief: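 Yeast carrying a defined DNA damage repair alteration were exposed to compounds. Growth inhibition was expressed relative to vehicle-treated controls.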

[17] = at 5.0 µM (retest, dose inferred, filed as 0.5)
[18] = at 50.0 µM (retest, dose inferred, filed as 5.0)

Measured: growth inhibition

CC(/C=C/c1ccc(Cl)cc1)=N\NC(=S)NCC(C)C
inactive: [1]; at 1.2 µM -1% | [1]; at 3.7 µM -4% | [1]; at 11.0 µM 4% | [1]; at 33.0 µM 5% | [1]; at 100.0 µM 33% | [2]; at 1.2 µM -2% | [2]; at 3.7 µM -5% | [2]; at 11.0 µM 1% | [2]; at 33.0 µM -1% | [2]; at 100.0 µM 21% | [3]; at 1.2 µM -3% | [3]; at 3.7 µM -5% | [3]; at 11.0 µM 10% | [3]; at 33.0 µM 12% | [3]; at 100.0 µM 28% | [4]; at 1.2 µM -6% | [4]; at 3.7 µM -2% | [4]; at 11.0 µM -4% | [4]; at 33.0 µM 8% | [4]; at 100.0 µM 35% | [5]; at 1.2 µM -1% | [5]; at 3.7 µM 1% | [5]; [17] 1% | [5]; at 11.0 µM 4% | [5]; at 33.0 µM 11% | [5]; [18] 42% | [5]; at 50.0 µM 39.8% | [5]; at 100.0 µM 34% | [6]; at 1.2 µM -2% | [6]; at 3.7 µM -3% | [6]; [17] -9% | [6]; at 11.0 µM -4% | [6]; at 33.0 µM -1% | [6]; [18] 7% | [6]; at 50.0 µM 66.7% | [6]; at 100.0 µM 30% | [7]; at 1.2 µM 1% | [7]; at 3.7 µM -1% | [7]; at 11.0 µM -2% | [7]; at 33.0 µM 5% | [7]; at 100.0 µM 24% | [8]; [17] 46% | [9]; at 1.2 µM 0% | [9]; at 3.7 µM -8% | [9]; at 11.0 µM -8% | [9]; at 33.0 µM 5% | [9]; at 100.0 µM 28% | [10]; [17] 3% | [10]; [18] 37% | [10]; at 50.0 µM 17.6% | [11]; at 1.2 µM -1% | [11]; at 3.7 µM -1% | [11]; [17] 27% | [11]; at 11.0 µM -6% | [11]; at 33.0 µM 5% | [11]; [18] 68% | [11]; at 100.0 µM 37% | [12]; at 1.2 µM -7% | [12]; at 3.7 µM -5% | [12]; at 11.0 µM -12% | [12]; at 33.0 µM -2% | [12]; at 100.0 µM 24% | [13]; at 1.2 µM -3% | [13]; at 3.7 µM -5% | [13]; at 11.0 µM -3% | [13]; at 33.0 µM 7% | [13]; at 100.0 µM 36% | [14]; at 1.2 µM -13% | [14]; at 3.7 µM -8% | [14]; at 11.0 µM -6% | [14]; at 33.0 µM 7% | [14]; at 100.0 µM 34% | [15]; [17] 32% | [15]; [18] 64% | [16]; at 1.2 µM -7% | [16]; at 3.7 µM -4% | [16]; at 11.0 µM -1% | [16]; at 33.0 µM 3% | [16]; at 100.0 µM 32%
active: [8]; [18] 72% | [8]; at 50.0 µM 77.8% | [11]; at 50.0 µM 85.4% | [15]; at 50.0 µM 77.3%
